PubChem BioAssay (NCI)
Compounds without any hit were thinned out: in the full panel of roughly 83,000, 20% have a hit.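 How to read the values: 0–100, growth inhibition (40 = 60% inhibited); 0, no net growth; -100 to 0, cell death (-40 = 40% of starting cells died; -100 = all dead).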 Active and inactive are the calls of the source. The calls were made as follows: active = growth percent below 10; inactive = the rest.

Key:
Experiment in all cases: NCI-60 one-dose screen, 48 h (100 = growth as untreated, 0 = no growth, -100 = all killed)
Conditions in all cases: 10 µM
T-47D breast = tested on: T-47D breast
BT-549 breast = tested on: BT-549 breast
MDA-MB-435 melanoma = tested on: MDA-MB-435 melanoma
SW-620 colon = tested on: SW-620 colon
MCF7 breast = tested on: MCF7 breast
HCT-116 colon = tested on: HCT-116 colon
HCC-2998 colon = tested on: HCC-2998 colon
KM12 colon = tested on: KM12 colon

Measured: growth

C=CCN(CC=C)C(=O)[C@H](CC)[C@@H]1CC[C@@H](C)[C@@H]([C@H](C)[C@@H](O)[C@@H](C)C(=O)[C@H](CC)C2O[C@]3(C=C[C@@H](O)[C@]4(CC[C@@](C)([C@H]5CC[C@](O)(CC)[C@H](C)O5)O4)O3)[C@H](C)C[C@@H]2C)O1 (stereo not given in full)
active: T-47D breast 9.12% | MDA-MB-435 melanoma 6% | MCF7 breast 1.92% | HCT-116 colon 9.64%
inactive: BT-549 breast 27.3% | SW-620 colon 12.3% | HCC-2998 colon 12.6% | KM12 colon 27.5%

O=C(Cn1cc(CO)nn1)Nc1nc2ccccc2s1
inactive: T-47D breast 110% | BT-549 breast 106% | MDA-MB-435 melanoma 99.7% | SW-620 colon 106% | MCF7 breast 97.9% | HCT-116 colon 97.2% | HCC-2998 colon 109% | KM12 colon 107%

Cc1c2c[n+](C(C)C)ccc2c(C)c2c1[nH]c1ccccc12
active: T-47D breast -13.7% | BT-549 breast 2.83% | MCF7 breast 3.87% | KM12 colon 8.68%
inactive: MDA-MB-435 melanoma 15.9% | SW-620 colon 22% | HCT-116 colon 20.1% | HCC-2998 colon 18.8%

Cc1ccc(-c2c3c(N)nc(-c4cccnc4)nc3nc3c2c(C)nn3-c2ccccc2)cc1
inactive: T-47D breast 81.8% | BT-549 breast 100% | MDA-MB-435 melanoma 82.7% | SW-620 colon 102% | MCF7 breast 87.7% | HCT-116 colon 81.1% | HCC-2998 colon 103% | KM12 colon 97.1%

O=C(CCNC(=O)c1nc(-c2ccccc2)n(-c2ccc(Cl)cc2)n1)NO
inactive: T-47D breast 78.7% | BT-549 breast 115% | MDA-MB-435 melanoma 106% | SW-620 colon 106% | MCF7 breast 102% | HCT-116 colon 94% | HCC-2998 colon 93.5% | KM12 colon 93.7%

O=C1C=C(Nc2cccc(Br)c2)c2ccccc2C1=O
active: MDA-MB-435 melanoma -25.2%
inactive: T-47D breast 102% | BT-549 breast 14.7% | SW-620 colon 29.7% | MCF7 breast 21% | HCT-116 colon 52% | HCC-2998 colon 75.5% | KM12 colon 32.6%

O=C(CSc1nnc(-c2ccc(Cl)cc2)o1)Nc1ccc(C(=O)/C=C/c2ccc(Cl)cc2)cc1
inactive: T-47D breast 98.6% | BT-549 breast 133% | MDA-MB-435 melanoma 98.1% | SW-620 colon 101% | MCF7 breast 78% | HCT-116 colon 103% | HCC-2998 colon 93.1% | KM12 colon 97.8%

O=C(Nc1ccc(NS(=O)(=O)c2ccc(F)cc2)cc1)C12CC3CC(CC(C3)C1)C2
inactive: T-47D breast 76.2% | BT-549 breast 93.8% | MDA-MB-435 melanoma 95.9% | SW-620 colon 99.4% | MCF7 breast 78% | HCT-116 colon 97.8% | HCC-2998 colon 96.4% | KM12 colon 99.4%

COc1ccc(C(=O)N2C=Cc3ccccc3C2C#N)cc1 (stereo not given)
inactive: T-47D breast 90.8% | BT-549 breast 103% | MDA-MB-435 melanoma 72.3% | SW-620 colon 99% | MCF7 breast 96.4% | HCT-116 colon 115% | HCC-2998 colon 103% | KM12 colon 89.6%

COc1ccc(-c2n[nH]nc2-c2cc(OC)c3c(c2OC)OCO3)cc1
active: MDA-MB-435 melanoma -12.3%
inactive: T-47D breast 27.9% | BT-549 breast 16.8% | SW-620 colon 19.4% | MCF7 breast 27.7% | HCT-116 colon 25.6% | HCC-2998 colon 39.6% | KM12 colon 31.9%

O=c1[nH]c(=O)n(C2C[C@H](O)[C@@H](CO)O2)cc1C(F)(F)F (stereo not given in full)
inactive: T-47D breast 95.3% | BT-549 breast 105% | MDA-MB-435 melanoma 102% | SW-620 colon 114% | MCF7 breast 102% | HCT-116 colon 106% | HCC-2998 colon 108% | KM12 colon 115%

COc1ccc(Nc2cnc3cc(NS(=O)(=O)c4ccc(C)cc4)ccc3n2)cc1
active: MDA-MB-435 melanoma 4.57%
inactive: T-47D breast 94.4% | BT-549 breast 98.1% | SW-620 colon 59.9% | MCF7 breast 61.6% | HCT-116 colon 79.6% | HCC-2998 colon 93.6% | KM12 colon 71.3%

OCC1OC2C(NC(=S)N2c2ccccc2)C(O)C1O (stereo not given)
inactive: T-47D breast 108% | BT-549 breast 106% | MDA-MB-435 melanoma 98.3% | SW-620 colon 98.4% | MCF7 breast 103% | HCT-116 colon 111% | HCC-2998 colon 104% | KM12 colon 103%

COc1cc(-c2nn(-c3ccc(NC(=O)NCCNS(=O)(=O)c4ccc(F)cc4)cc3)cc2-c2ccncc2)ccc1Cl
active: BT-549 breast -3.98% | MDA-MB-435 melanoma -0.232% | MCF7 breast 6.49% | HCT-116 colon -3.49% | HCC-2998 colon 6.84% | KM12 colon 2.84%
inactive: T-47D breast 34.8% | SW-620 colon 18.3%

CC(C)(O)CCl
inactive: T-47D breast 116% | BT-549 breast 116% | MDA-MB-435 melanoma 102% | SW-620 colon 99.5% | MCF7 breast 100% | HCT-116 colon 110% | HCC-2998 colon 109% | KM12 colon 107%

O=C(CCn1cnc2c(cc(-c3ccccc3)n2-c2ccccc2)c1=O)Nc1ccc(F)cc1
inactive: T-47D breast 68.2% | BT-549 breast 57.8% | MDA-MB-435 melanoma 85.2% | SW-620 colon 95.9% | MCF7 breast 74.7% | HCT-116 colon 62.5% | HCC-2998 colon 86.2% | KM12 colon 73.8%

O=c1cn[nH]c2ccc(Br)cc12
inactive: T-47D breast 83% | BT-549 breast 105% | MDA-MB-435 melanoma 111% | SW-620 colon 103% | MCF7 breast 105% | HCT-116 colon 97.8% | HCC-2998 colon 108% | KM12 colon 98.7%

COc1cc(-c2csc(NC(=O)Nc3cc(C(F)(F)F)cc(C(F)(F)F)c3)n2)cc(OC)c1OC
active: T-47D breast -8.28% | BT-549 breast 0.972% | MCF7 breast 2.97% | HCT-116 colon 0.288%
inactive: MDA-MB-435 melanoma 13% | SW-620 colon 26.5% | HCC-2998 colon 22.4% | KM12 colon 18.7%

CC(C)C[C@H](NC(=O)Cn1cccc(CNC(=O)c2ccccc2)c1=O)B(O)O
active: T-47D breast -18.5% | MDA-MB-435 melanoma -54.5% | SW-620 colon 6.53% | HCT-116 colon 2.43% | HCC-2998 colon -34.8% | KM12 colon -12.5%
inactive: BT-549 breast 24.1% | MCF7 breast 30.2%

COc1cc(/C=C/c2cc(/C=C/c3ccc(O)c(OC)c3)n(C(=O)Nc3ccc(C)cc3)n2)ccc1O
active: T-47D breast 5.65% | BT-549 breast -23% | MDA-MB-435 melanoma -1.64% | SW-620 colon 8.12% | MCF7 breast 6.3% | HCT-116 colon 1.6% | HCC-2998 colon 2.19% | KM12 colon -1.13%

COc1cc2c3c(n([C@@H]4CCOC4)c(=O)c2cc1OC)-c1cc2c(cc1C3=O)OCO2
inactive: T-47D breast 21.7% | BT-549 breast 46.2% | MDA-MB-435 melanoma 62.7% | SW-620 colon 50.2% | MCF7 breast 13.5% | HCT-116 colon 27.1% | HCC-2998 colon 70.9% | KM12 colon 62.4%

COc1ccc(/C(C#N)=C/c2ccccc2OC)cc1
inactive: T-47D breast 26% | BT-549 breast 37.1% | SW-620 colon 22.8% | MCF7 breast 14.8% | HCT-116 colon 18.1% | HCC-2998 colon 50.2% | KM12 colon 32.2%
active: MDA-MB-435 melanoma -19.4%

Nc1ccc(/C=N/Nc2ccnc3c(O)cccc23)c2cccnc12
active: SW-620 colon 7.41% | HCT-116 colon -0.0751%
inactive: T-47D breast 98.3% | BT-549 breast 80.2% | MDA-MB-435 melanoma 46.8% | MCF7 breast 31.7% | HCC-2998 colon 60.8% | KM12 colon 43.3%

CC(C)(C)c1ccc(S(=O)(=O)N[C@H]2CC[C@H]3[C@@H]4CCc5cc(O)ccc5[C@H]4CC[C@]23C)cc1
inactive: T-47D breast 26.2% | BT-549 breast 43.9% | MDA-MB-435 melanoma 30.4% | SW-620 colon 58.5% | MCF7 breast 14.9% | HCT-116 colon 22.1% | HCC-2998 colon 74.4% | KM12 colon 39.2%

O=S(=O)(NCCCNc1nccc(-c2cn(-c3ccccc3)nc2-c2ccc(Cl)c(O)c2)n1)c1ccccc1
inactive: T-47D breast 42.9% | BT-549 breast 75.9% | MDA-MB-435 melanoma 68.7% | SW-620 colon 102% | MCF7 breast 33% | HCT-116 colon 53.1% | HCC-2998 colon 91.6% | KM12 colon 56.7%

C[C@]12CC[C@@H]3c4ccc(O)cc4CC[C@H]3[C@@H]1CC[C@@H]2NS(=O)(=O)c1ccc(C(F)(F)F)cc1
inactive: T-47D breast 25% | BT-549 breast 59% | MDA-MB-435 melanoma 22.3% | SW-620 colon 69.7% | HCT-116 colon 18.5% | HCC-2998 colon 60.4% | KM12 colon 47.5%
active: MCF7 breast 2.42%

CS(=O)(=O)c1nccc(-c2c(-c3cccc(OCc4ccc(F)cc4)c3)nc3sccn23)n1
active: HCC-2998 colon -16.3%
inactive: T-47D breast 71.6% | BT-549 breast 41.7% | MDA-MB-435 melanoma 81.3% | SW-620 colon 48.4% | MCF7 breast 69.5% | HCT-116 colon 46.4% | KM12 colon 38.9%

CC(C)(C)OC(=O)CC(S(=O)(=O)c1ccccc1)S(=O)(=O)c1ccccc1
active: SW-620 colon -63.9%
inactive: T-47D breast 67.1% | BT-549 breast 108% | MDA-MB-435 melanoma 100% | MCF7 breast 97% | HCT-116 colon 82.5% | HCC-2998 colon 106% | KM12 colon 99.6%

CCOC(=O)c1cc(C(=O)c2ccc(Cl)cc2)n2ccc(-c3cc[n+](CC(=O)c4ccc(OC)cc4)cc3)cc12
inactive: T-47D breast 83.4% | BT-549 breast 82.1% | MDA-MB-435 melanoma 75.5% | HCC-2998 colon 100% | KM12 colon 64.4%
active: SW-620 colon -29.5% | MCF7 breast 1.28% | HCT-116 colon 5.5%

CCC(CC)n1c(C)cc(=O)n1C(CC)CC
inactive: T-47D breast 105% | BT-549 breast 122% | MDA-MB-435 melanoma 102% | SW-620 colon 105% | MCF7 breast 105% | HCT-116 colon 105% | HCC-2998 colon 105% | KM12 colon 115%
